A selection: hits, their analogues and other compounds. The true share with any hit is near 2.9%.
HEK293 tox = cytotoxicity in counter-screen for GLP-1R inverse agonists | HEK293 cAMP-luciferase reporter cells, luminescence, 24 h | Potency, µM (doses to about 38.3 µM), without a hit: at the highest dose activity change, negative = inhibition, usual class: inhibitors | actives 0.13% (n = 410,000) | AID 624418;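 also: loss of luciferase light is scored as toxicity; potency is read from the fitted curve at half-maximal effect; % is scaled to controls: 0 for no effect and ±100 for the full control effect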
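Seeding density was 200 cells/uL; after overnight-length (12 h) culture, 23 nL compounds went on for 24 h at 37 °C. Readout used a luciferase detection reagent, luminescence taken after 12 min at room temperature.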
GLP1R inv ag = GLP-1 receptor (human) inverse agonism; P43220; HEK293 GLP-1R CRE-luciferase, luminescence, 24 h; GLP-1R form is constitutively active; Potency, µM (top dose mostly 38.3 µM), without a hit: at the top dose activity change, negative = inhibition, usual class: inhibitors; actives 1.6% (n = 410,000); AID 624417; also: potency is read from the fitted curve at half-maximal effect; % is scaled to controls: 0 for no effect and ±100 for the full control effect; nearly all actives have a fitted effect of over 55% in size
Target sequence (P43220 whole entry, looked up): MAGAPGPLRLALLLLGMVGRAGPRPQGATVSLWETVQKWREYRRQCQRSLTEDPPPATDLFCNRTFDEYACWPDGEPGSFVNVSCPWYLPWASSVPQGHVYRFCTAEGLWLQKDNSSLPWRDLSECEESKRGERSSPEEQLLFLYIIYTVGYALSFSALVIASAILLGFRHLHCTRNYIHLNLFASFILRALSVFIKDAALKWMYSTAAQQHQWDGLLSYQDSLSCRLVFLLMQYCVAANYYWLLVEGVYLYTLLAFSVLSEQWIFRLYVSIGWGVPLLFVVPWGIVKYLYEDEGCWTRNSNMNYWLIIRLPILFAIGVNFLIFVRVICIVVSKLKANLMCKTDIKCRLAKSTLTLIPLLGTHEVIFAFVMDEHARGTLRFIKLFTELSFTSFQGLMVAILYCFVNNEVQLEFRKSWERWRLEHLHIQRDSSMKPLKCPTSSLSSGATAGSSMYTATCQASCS
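Inverse agonism was detected as reduced cAMP-driven luciferase luminescence after 24 h compound treatment. The cells were HEK293 clones expressing constitutively active human GLP-1R with the reporter. Reporter-only and GPR119 cell lines served as counterscreen controls.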
LDHA block = blocks human lactate dehydrogenase A. P00338. purified LDHA, NADH/diaphorase-resazurin fluorescence; active compounds read low. activity change, % (values are at about 110 or 230 µM). actives 0.15% (n = 480,000). AID 1347041; in the data active = activity change below about -30%; inconclusive = mostly about -25% to -30%;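 also: plate controls were DMSO wells for no effect and wells without enzyme for full effect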
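Remaining NADH was detected by diaphorase (0.133 mg/mL) converting 37 µM resazurin to fluorescent resorufin, read at 0 and 20 minutes. The preceding 5-minute room-temperature reaction used 2 nM LDHA, 0.2 mM sodium pyruvate and 0.06 mM NADH at pH 7.4.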
p53 reactivation = restores transcriptional activity of mutant p53 | actives 0.063% (n = 320,000) | H1299 p53-A138V BP100-luciferase reporter, luminescence, 24 h | Potency, µM (titrated, usually from 92.2 µM), for the others: top-dose activity change, positive = activation, usual class: activators; also: potency is read from the fitted curve at half-maximal effect; % of control where 0% means no effect; nearly all actives have a fitted effect of over 45% in size
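p53-null H1299 cells stably carrying temperature-sensitive p53-A138V and a BP100-luciferase reporter were pinned with compounds (4-point, 1:5 series) and held 24 hrs at 37 deg C. Luminescence was read 10 min after detection reagent.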
GLP-1R agonist = agonists of human GLP-1 receptor; P43220; Potency, µM (top dose mostly 45.6 µM), inactives show at the top dose activation, hits mostly activators; actives 0.007% (n = 380,000); HEK293 GLP-1R CRE-luciferase, luminescence, 4-6 h; cells express a hypersensitive GLP-1R form; also: potency is read from the fitted curve at half-maximal effect; % of control where 0% means no effect
ClpP mod = qHTS Assay for Activators of ClpP. ATP-dependent Clp protease proteolytic subunit (Bacillus subtilis (strain 168)), P80244. actives 1.9% (n = 340,000). AID 651965, 2013. purified B. subtilis ClpP, FRET peptide cleavage, 20 min. Potency, µM (series often up to 57.5 µM), for inactives: at the top dose activity change, negative = active; active = well fitted falling curve with a large enough effect; inconclusive = small, poorly fitted or top-dose-only effect; inactive = no such curve, though single readings can be large or run the other way; also: potency is read from the fitted curve at half-maximal effect; the source files actives as falling curves though it sought activators and does not explain the sign; nearly all actives have a fitted effect of over 65% in size
Target sequence (P80244 whole entry, looked up): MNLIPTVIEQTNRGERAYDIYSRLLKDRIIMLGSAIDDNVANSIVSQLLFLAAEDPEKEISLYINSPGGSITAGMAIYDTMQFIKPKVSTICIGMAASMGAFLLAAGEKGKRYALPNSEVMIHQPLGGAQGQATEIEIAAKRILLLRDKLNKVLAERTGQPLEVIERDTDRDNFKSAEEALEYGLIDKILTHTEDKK
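Purified B. subtilis ClpP, 10 microg/mL final in Tris/HCl pH8 with KCl, BSA, glycerol and Tween-20, cleaved an Abz/nitrotyrosine-quenched decapeptide. Fluorescence (ex 320, em 430) was read at 0 and 20 min at room temperature. Delta was normalized to 5.8 microM ADEP and DMSO/no-enzyme controls.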
* marks the source's active call; other numbers are inactive results. Unless noted, calls follow the shape of the dose curve; as a rule, active = well fitted curve in the direction sought with a large enough effect; inconclusive = small, poorly fitted or top-dose-only effect, or another doubt; inactive = no such curve, though single readings can be large; an effect the other way counts as inactive or inconclusive.

How did c1ccc(-c2cc3c(N4CCCC4)ncnc3s2)cc1 do in these assays?
HEK293 tox: 0%; GLP1R inv ag: 11%; LDHA block: -3; p53 reactivation: 0%; GLP-1R agonist: 13%

How did CC(C)(C)OC(=O)[C@H](Cc1ccccc1)NC(=O)c1nc[nH]c1C(=O)N[C@@H](Cc1ccccc1)C(=O)OC(C)(C)C do in these assays?
HEK293 tox: 0%; GLP1R inv ag: 10µM*; LDHA block: 1; p53 reactivation: -2%; GLP-1R agonist: 0%; ClpP mod: -4%

What do the screens show for `CCN(CC(=O)Nc1ccccc1C(F)(F)F)C(=O)c1ccccc1Sc1ccccc1C#N`?
HEK293 tox: -26%; GLP1R inv ag: inconclusive; LDHA block: -2; p53 reactivation: -2%; GLP-1R agonist: -2%; ClpP mod: 1%

What do the screens show for `CN(C)CCCCCCCCCCC(=O)/C=N/O`?
HEK293 tox: -6%; GLP1R inv ag: 10µM*; LDHA block: -9; GLP-1R agonist: 4%; ClpP mod: -1%

Results for O=C1CC(N(Cc2cccs2)C(=O)Nc2ccccc2)C(=O)N1c1ccc(Cl)cc1 (centres undefined) ?
HEK293 tox: -16%; GLP1R inv ag: 8.9µM*; LDHA block: 0; p53 reactivation: -10%; GLP-1R agonist: -28%; ClpP mod: 1%

What do the screens show for `Fc1ccc(/C=N/NC(=S)NCCc2ccccc2)cc1F`?
HEK293 tox: 13µM*; GLP1R inv ag: inconclusive; LDHA block: -7; p53 reactivation: 2%; GLP-1R agonist: 23%

Results for COc1cc2c(cc1NC(=O)Nc1cccc(C)c1)oc1ccccc12 ?
HEK293 tox: -12%; GLP1R inv ag: -4%; LDHA block: -6; p53 reactivation: -5%; GLP-1R agonist: -9%; ClpP mod: 28µM*

How did CCc1ccc(C(C)NC(=S)NC2CCCCC2)cc1 (centres undefined) do in these assays?
HEK293 tox: -26%; GLP1R inv ag: inconclusive; LDHA block: 1; p53 reactivation: 12%; GLP-1R agonist: -3%; ClpP mod: 1%

What do the screens show for `COC(=O)c1ccc(NC(=O)CCc2c(C)nc3ncnn3c2C)cc1`?
HEK293 tox: 14%; GLP1R inv ag: 1%; LDHA block: 2; p53 reactivation: 6%; GLP-1R agonist: 5%; ClpP mod: -2%

How did CCOc1ccccc1CN1CCC(N2CCC(C(=O)NC3CC3)CC2)CC1 do in these assays?
HEK293 tox: -6%; GLP1R inv ag: -31%; LDHA block: -1; p53 reactivation: -21%; GLP-1R agonist: 0%

How did Cc1cccc(S(=O)(=O)N2CCN(c3nc(-c4cccs4)nc4ccccc34)CC2)c1 do in these assays?
LDHA block: -5; ClpP mod: -8%

Results for O=C(COC(=O)c1ccccc1-n1cnnn1)c1ccc(Br)cc1 ?
HEK293 tox: 4%; GLP1R inv ag: -19%; LDHA block: -4; p53 reactivation: 18%; GLP-1R agonist: -8%; ClpP mod: 16µM*

What do the screens show for `OCCn1c(-c2ccc3c(c2)OCO3)csc1=Nc1ccccc1`?
HEK293 tox: -29%; GLP1R inv ag: 3.5µM*; LDHA block: -1; p53 reactivation: 6%; GLP-1R agonist: -2%; ClpP mod: 0%

Results for Cc1oc2c(CN(C)C)c(O)ccc2c(=O)c1-c1cscn1 ?
HEK293 tox: -4%; GLP1R inv ag: 0%; LDHA block: -2; p53 reactivation: 4%; GLP-1R agonist: -5%; ClpP mod: 25µM*

Results for CC(=O)Nc1ccc(S(=O)(=O)NC2CCS(=O)(=O)C2)cc1Cl (centres undefined) ?
HEK293 tox: -6%; GLP1R inv ag: 9%; LDHA block: -2; p53 reactivation: -1%; GLP-1R agonist: -23%; ClpP mod: 0%

What do the screens show for `CN(C)c1ccc(C(CNS(=O)(=O)c2ccc(F)cc2)c2c[nH]c3ccccc23)cc1` (centres undefined)?
HEK293 tox: -27%; GLP1R inv ag: inconclusive; LDHA block: -6; p53 reactivation: inconclusive; GLP-1R agonist: 1%; ClpP mod: -4%

Results for O=C(NCCOc1nc(N2CCCCC2)nc(N2CCCCC2)n1)Nc1ccccc1 ?
HEK293 tox: -9%; GLP1R inv ag: inconclusive; LDHA block: -2; p53 reactivation: 6%; GLP-1R agonist: 8%

How did O=C(/C=C/c1cnc2ccccc2n1)NC12CC3CC(CC(C3)C1)C2 do in these assays?
HEK293 tox: -20%; GLP1R inv ag: 2.5µM*; LDHA block: 1; p53 reactivation: inconclusive; GLP-1R agonist: -1%; ClpP mod: 3%

Results for CC(=O)OC[C@@H]1CN(Cc2ccccc2)C[C@H](n2ccc3c(N)ncnc32)O1 ?
HEK293 tox: 8%; GLP1R inv ag: 22%; LDHA block: -3; GLP-1R agonist: -1%; ClpP mod: -2%

What do the screens show for `COc1ccc(NC(=O)c2c(NC(=O)Cc3ccccc3)sc3c2CCCC3)cc1`?
HEK293 tox: 0%; GLP1R inv ag: 14%; LDHA block: -5; ClpP mod: 28µM*

What do the screens show for `CC(=O)N(c1ccccc1)C1CC(C)N(C(=O)c2ccccc2)c2ccccc21` (centres undefined)?
HEK293 tox: 6%; GLP1R inv ag: 9%; LDHA block: -9; p53 reactivation: inconclusive; GLP-1R agonist: -1%; ClpP mod: inconclusive

What do the screens show for `Cc1c(NC(=O)c2ccccc2F)cccc1-c1nc2cccnc2s1`?
HEK293 tox: 1%; GLP1R inv ag: 12%; LDHA block: -1; ClpP mod: 0%

What do the screens show for `Cc1ccc(S(=O)(=O)N2[C@H](c3ccc(Cl)cc3)CC(=O)[C@@H]3CN(S(=O)(=O)c4ccccc4C)[C@H](c4ccc(Cl)cc4)C[C@@H]32)cc1`?
HEK293 tox: 1%; GLP1R inv ag: -15%; LDHA block: -10; GLP-1R agonist: -4%; ClpP mod: 2%

What do the screens show for `CCOC(=O)c1c(-c2ccccc2)csc1NC(=O)C(C)NCCCN1CCOCC1` (centres undefined)?
HEK293 tox: -29%; GLP1R inv ag: inconclusive; LDHA block: -34*; p53 reactivation: -1%; GLP-1R agonist: 30%; ClpP mod: -5%

Results for S=C1NCCc2ccccc2C1c1ccccc1 (centres undefined) ?
HEK293 tox: inconclusive; GLP1R inv ag: 11µM*; LDHA block: -7; p53 reactivation: 0%; GLP-1R agonist: 1%; ClpP mod: -2%

Compound activity deposited in PubChem BioAssay by National Center for Advancing Translational Sciences (NCATS).
